Set-up in all cases: scale not given: direction of the effect not stated beside the values
Assay [1] deals with Protein translocase subunit SecA (Escherichia coli (strain K12)) (UniProt P10408). In words: Assay to Identify E. coli SecA ATPase Inhibitors. Format: functional. Conditions: 30 µM.
In assay [2] the target is T1, Ubiquitin-activating enzyme e1, putative (Leishmania donovani (strain BPK282A1)) (UniProt E9BSI1).
T1 sequence (whole entry): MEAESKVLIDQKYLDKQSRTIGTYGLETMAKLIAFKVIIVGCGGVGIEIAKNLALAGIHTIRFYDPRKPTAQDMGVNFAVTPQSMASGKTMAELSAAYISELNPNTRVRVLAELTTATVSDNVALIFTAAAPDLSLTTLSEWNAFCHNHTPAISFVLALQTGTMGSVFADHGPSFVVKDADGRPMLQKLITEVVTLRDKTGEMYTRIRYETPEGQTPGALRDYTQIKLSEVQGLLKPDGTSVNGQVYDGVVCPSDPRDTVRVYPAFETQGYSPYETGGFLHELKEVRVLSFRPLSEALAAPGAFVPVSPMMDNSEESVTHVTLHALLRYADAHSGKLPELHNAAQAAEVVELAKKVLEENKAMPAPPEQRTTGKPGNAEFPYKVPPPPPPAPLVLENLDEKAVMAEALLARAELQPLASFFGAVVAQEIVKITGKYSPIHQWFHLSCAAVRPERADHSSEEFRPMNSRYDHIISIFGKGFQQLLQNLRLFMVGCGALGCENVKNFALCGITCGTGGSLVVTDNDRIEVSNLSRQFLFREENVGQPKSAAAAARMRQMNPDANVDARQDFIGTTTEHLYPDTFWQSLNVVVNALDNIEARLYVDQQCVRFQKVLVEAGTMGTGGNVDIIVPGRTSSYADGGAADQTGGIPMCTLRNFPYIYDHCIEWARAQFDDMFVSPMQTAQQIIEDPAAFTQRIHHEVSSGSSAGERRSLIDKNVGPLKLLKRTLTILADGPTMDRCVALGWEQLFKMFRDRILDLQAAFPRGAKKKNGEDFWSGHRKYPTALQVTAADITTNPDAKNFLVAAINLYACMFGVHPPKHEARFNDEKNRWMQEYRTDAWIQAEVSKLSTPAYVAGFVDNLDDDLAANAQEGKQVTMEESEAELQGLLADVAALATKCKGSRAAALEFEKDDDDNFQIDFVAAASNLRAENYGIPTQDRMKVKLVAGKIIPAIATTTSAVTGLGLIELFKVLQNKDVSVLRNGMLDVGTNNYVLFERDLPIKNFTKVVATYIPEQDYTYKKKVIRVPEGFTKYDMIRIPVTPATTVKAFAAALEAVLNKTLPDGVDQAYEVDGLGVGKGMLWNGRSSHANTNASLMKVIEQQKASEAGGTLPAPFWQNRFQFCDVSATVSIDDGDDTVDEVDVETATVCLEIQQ
Put plainly: Leishmania donovani Ubiquitin Activating Enzyme (LdE1). It is filed as functional. The note with it: 30 µM.

Assay [3] concerns the target AMP-activated protein kinase, AMPK (Homo sapiens) (UniProt P54646+O43741+P54619+Q9UGJ0+Q9Y478+Q13131+Q9UGI9). Put plainly: AMP-dependent Kinase enzyme assay. An in vitro enzyme assay that detects ADP turnover that is directly proportional to AMPK activity. This uses naive AMPK that is activated during the assay with MK-8722. Conditions: 30 µM. It is filed as functional.

Assay [4] has as its target Sialic acid-binding Ig-like lectin 9 (Homo sapiens) (UniProt Q9Y336). Put plainly: Hs-Siglec9 ALPHAscreen SOP 20170721. Conditions: 10 µM. A general note: Alpha assays give light when donor and acceptor beads are brought close together.
Assay [5] deals with Trypanosoma cruzi. Put plainly: Trypanosoma cruzi phosphomannomutase and mannose-1-phosphate guanylyltransferase assay. Format: functional. The note with it: 10 µM.
Assay [6] deals with T2, Arginase-2, mitochondrial (Homo sapiens) (UniProt P78540).
T2 sequence (whole entry): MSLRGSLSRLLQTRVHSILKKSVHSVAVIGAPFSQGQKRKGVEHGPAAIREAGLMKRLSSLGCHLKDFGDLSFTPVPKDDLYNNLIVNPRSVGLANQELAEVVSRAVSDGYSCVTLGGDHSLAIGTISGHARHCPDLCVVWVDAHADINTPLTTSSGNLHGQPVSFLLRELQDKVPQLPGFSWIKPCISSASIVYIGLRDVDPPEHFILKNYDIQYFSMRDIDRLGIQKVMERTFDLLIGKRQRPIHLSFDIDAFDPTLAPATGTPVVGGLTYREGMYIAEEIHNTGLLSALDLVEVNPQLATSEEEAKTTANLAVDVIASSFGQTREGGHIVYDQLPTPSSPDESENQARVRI
In words: in vitro enzyme assay to detect the production of urea directly proportional to the activity of Arginase II. Also: in the data most compounds retested in dose-response had high values. It is filed as functional. Conditions: 33.3 µM.

Assay [7] has as its target T3, Proteasome subunit beta (Trypanosoma cruzi) (UniProt O96673).
T3 sequence (whole entry): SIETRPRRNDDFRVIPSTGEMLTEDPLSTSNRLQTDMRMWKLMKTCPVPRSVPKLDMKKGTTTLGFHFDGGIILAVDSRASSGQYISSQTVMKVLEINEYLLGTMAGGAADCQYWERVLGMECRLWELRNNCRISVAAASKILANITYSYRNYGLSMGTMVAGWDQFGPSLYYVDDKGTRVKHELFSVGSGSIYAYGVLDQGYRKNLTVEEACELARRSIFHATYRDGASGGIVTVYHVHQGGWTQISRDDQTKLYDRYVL
Put plainly: Trypanosoma cruzi proteasome chymotrypsin-like activity (TcProtChymo) assay. Also: in the data most compounds retested in dose-response had high values. It is filed as functional. Conditions: 9.37 µM.

The species named for assay [8] is Homo sapiens. In words: To identify inhibition of the IFN signalling (Jak-Stat) pathway via expression of an eGFP reporter gene under the control of an IFN-stimulated response element (ISRE) containing MxA promoter. Conditions: 30 µM. Format: functional. (In general: In a reporter assay the amount or activity of a reporter protein is the signal.)
The target in assay [9] is T4, Tyrosyl-tRNA synthetase, putative (Trypanosoma cruzi (strain CL Brener)) (UniProt Q4DSP6).
T4 sequence (whole entry): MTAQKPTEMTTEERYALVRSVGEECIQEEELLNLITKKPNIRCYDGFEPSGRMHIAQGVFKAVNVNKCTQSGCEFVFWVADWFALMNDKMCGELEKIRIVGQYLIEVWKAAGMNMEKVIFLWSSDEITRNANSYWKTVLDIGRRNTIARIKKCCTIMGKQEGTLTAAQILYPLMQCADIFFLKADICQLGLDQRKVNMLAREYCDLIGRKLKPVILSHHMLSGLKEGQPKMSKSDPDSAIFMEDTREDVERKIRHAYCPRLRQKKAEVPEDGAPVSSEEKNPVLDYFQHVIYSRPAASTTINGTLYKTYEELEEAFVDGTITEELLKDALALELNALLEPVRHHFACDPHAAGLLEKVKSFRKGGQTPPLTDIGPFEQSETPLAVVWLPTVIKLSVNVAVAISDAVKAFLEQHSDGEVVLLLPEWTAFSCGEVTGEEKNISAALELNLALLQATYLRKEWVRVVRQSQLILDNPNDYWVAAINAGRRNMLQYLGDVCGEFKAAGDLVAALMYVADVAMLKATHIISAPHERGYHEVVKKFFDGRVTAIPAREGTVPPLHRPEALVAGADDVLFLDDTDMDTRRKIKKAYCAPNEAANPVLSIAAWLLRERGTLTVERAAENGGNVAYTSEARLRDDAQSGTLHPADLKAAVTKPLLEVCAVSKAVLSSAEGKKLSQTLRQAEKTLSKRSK
In words: Trypanosoma cruzi tyrosyl tRNA synthetase (TcYRS) _High Tyrosine SOP. Also: in the data most compounds retested in dose-response had high values. Format: functional. Conditions: 30 µM.

Assay [10] has as its target T4, Tyrosyl-tRNA synthetase, putative (Trypanosoma cruzi (strain CL Brener)). In words: Trypanosoma cruzi tyrosyl tRNA synthetase (TcYRS) SOP. Format: functional. The note with it: 30 µM.
The target of assay [11] is Chromo domain-containing protein 1 (Saccharomyces cerevisiae (strain ATCC 204508 / S288c) (Baker's yeast)) (UniProt P32657). In words: ScCHD-1 Enzyme Inhibition Assay. Also: in the data most compounds retested in dose-response had high values. It is filed as functional. Conditions: 30 µM.

For some of these results: Entries with a potency or affinity are not part of this list.

The source of these data is ChEMBL document CHEMBL3988442, “University of Dundee, Small-Polar-MMV Screening Library” (2021).

Protein translocase subunit SecA (Escherichia coli (strain K12)), sequence (P10408 whole entry): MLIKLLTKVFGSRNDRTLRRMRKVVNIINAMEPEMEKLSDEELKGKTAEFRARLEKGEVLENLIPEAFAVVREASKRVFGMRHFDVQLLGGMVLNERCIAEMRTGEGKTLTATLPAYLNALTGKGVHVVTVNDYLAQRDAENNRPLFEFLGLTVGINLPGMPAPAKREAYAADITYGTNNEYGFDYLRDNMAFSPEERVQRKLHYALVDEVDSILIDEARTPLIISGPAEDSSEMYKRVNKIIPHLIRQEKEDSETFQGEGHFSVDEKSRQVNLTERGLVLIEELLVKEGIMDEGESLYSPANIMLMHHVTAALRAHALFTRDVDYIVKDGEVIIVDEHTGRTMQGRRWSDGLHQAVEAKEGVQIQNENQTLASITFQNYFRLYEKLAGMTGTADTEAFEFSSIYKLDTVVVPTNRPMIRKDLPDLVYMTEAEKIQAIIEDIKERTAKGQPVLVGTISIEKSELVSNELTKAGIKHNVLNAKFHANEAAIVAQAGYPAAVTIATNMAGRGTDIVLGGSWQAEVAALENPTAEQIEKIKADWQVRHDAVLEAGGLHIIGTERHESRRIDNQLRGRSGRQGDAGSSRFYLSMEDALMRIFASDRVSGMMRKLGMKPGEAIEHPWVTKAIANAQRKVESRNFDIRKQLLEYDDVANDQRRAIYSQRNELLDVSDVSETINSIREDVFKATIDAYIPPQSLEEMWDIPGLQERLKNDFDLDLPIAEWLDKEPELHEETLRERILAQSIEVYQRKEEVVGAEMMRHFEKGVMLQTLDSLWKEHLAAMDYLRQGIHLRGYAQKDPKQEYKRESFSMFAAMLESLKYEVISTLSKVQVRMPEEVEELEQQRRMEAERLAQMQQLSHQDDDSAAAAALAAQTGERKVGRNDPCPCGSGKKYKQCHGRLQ
Chromo domain-containing protein 1 (Saccharomyces cerevisiae (strain ATCC 204508 / S288c) (Baker's yeast)), sequence (P32657 whole entry, the tested form may be a part): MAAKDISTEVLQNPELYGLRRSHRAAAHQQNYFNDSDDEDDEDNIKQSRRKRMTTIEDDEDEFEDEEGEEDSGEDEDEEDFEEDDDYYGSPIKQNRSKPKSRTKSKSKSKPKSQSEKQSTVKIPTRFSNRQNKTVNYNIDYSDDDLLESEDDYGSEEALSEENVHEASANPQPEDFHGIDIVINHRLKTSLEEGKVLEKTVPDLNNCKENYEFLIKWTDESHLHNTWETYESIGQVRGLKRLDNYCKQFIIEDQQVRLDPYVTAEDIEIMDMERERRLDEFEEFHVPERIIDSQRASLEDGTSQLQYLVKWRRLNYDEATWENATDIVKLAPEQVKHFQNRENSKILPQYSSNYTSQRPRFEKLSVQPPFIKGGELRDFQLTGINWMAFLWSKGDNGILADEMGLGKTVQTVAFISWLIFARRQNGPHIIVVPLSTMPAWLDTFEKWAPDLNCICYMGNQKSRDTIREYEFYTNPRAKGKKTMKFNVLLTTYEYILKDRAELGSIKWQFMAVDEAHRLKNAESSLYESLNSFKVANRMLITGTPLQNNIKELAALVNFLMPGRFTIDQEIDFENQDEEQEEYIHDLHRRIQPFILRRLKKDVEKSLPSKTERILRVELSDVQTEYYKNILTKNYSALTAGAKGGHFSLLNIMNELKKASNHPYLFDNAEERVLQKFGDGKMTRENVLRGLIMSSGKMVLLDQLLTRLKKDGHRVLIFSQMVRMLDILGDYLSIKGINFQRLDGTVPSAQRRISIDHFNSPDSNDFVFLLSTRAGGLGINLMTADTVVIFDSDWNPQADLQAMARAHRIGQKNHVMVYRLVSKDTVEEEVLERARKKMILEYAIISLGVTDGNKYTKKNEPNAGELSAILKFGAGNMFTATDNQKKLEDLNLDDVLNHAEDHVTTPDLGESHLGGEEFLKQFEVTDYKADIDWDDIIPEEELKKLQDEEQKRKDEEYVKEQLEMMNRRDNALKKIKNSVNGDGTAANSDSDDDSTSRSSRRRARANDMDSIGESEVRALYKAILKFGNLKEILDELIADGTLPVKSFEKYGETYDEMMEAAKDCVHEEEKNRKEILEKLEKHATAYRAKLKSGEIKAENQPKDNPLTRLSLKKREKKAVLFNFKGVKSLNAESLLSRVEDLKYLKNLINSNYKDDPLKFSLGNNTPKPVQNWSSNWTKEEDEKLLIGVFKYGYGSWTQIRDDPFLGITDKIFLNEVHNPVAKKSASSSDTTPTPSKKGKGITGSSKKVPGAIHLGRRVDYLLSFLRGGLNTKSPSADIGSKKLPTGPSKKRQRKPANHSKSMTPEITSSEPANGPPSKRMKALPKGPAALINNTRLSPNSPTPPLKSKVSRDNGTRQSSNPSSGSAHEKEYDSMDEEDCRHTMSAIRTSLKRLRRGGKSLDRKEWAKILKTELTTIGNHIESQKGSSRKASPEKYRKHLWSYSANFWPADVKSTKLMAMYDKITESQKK
Sialic acid-binding Ig-like lectin 9 (Homo sapiens), sequence (Q9Y336 whole entry): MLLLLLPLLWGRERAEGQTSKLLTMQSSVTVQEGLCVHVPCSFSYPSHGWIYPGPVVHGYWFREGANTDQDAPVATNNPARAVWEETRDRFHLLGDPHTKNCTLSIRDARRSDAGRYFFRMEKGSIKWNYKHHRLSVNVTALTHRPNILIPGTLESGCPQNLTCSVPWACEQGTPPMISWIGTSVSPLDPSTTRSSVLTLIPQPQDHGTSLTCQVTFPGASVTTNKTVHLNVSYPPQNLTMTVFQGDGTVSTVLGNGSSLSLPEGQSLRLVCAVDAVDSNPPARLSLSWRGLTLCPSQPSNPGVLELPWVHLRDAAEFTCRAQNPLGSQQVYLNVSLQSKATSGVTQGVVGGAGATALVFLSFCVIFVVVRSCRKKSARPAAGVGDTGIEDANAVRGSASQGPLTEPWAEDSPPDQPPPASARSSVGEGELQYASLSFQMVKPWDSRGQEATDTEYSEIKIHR

As for `O=C(NCc1nnc2n1CCCCC2)N1CCc2sccc2C1`, the Percent Effect was 0.647% in assay [1]; 16.5% in assay [2]; -6.61% in [3]; 2.88% in [4]; 1.95% in assay [5]; 2.8% in [6]. In addition, the Percent Effect in assay [7] is 13%; in assay [8], 16.8%; in assay [9] it was 0%; in assay [10], 10.1%; in [11] it was -27%.

Regarding `CC(C)c1nc(N2CC(N3CCCCC3C)C2)c2cnn(C)c2n1` (stereo unspecified), the Percent Effect in assay [1] was -7.05%; in assay [2], -2.74%; in assay [3], -1.43%; in assay [4] it was -2.38%; in [5] it was -7.14%; in assay [6], -2%. Besides, the Percent Effect in assay [7] is 4.54%; in [8], 4.43%; in [9] it was -3.12%; in assay [10], 8.64%; in [11], -2.78%.

Take `Cc1oc(C)c(C(=O)NCc2cccnc2N(C)C)c1C`: the Percent Effect is -1.52% in assay [1]; 13.2% in assay [2]; 4.37% in assay [3]; -11.8% in assay [4]; -3.57% in assay [5]; -1.53% in [6]. Moreover, the Percent Effect in assay [7] is 5.35%; in assay [8], -12.2%; in assay [9] it was 1.47%; in assay [10], 12.2%; in [11], -9.19%.

As for `c1cc2n(n1)CC(CNCc1ccc(OCC3CC3)nc1)CN2` (stereo unspecified), the Percent Effect in [1] is -1.23%; in [2] it was 20.8%; in assay [3] it was 11.1%; in assay [4] it was 4.04%; in assay [5], 7.68%; in assay [6] it was 0.356%. Further, the Percent Effect is 3.04% in assay [7]; -0.525% in [8]; 13.6% in assay [9]; 24.4% in [10]; -9.69% in assay [11].

`O=C(Nc1ccccc1OC(F)F)C1=NN(c2ccccc2)C(=O)CN1`: the Percent Effect in assay [1] was -1.64%; in assay [2] it was 10.1%; in assay [3], -3.73%; in [4], -7.92%; in [5] it was -3.87%; in assay [6], 3.04%. The Percent Effect is 8.11% in [7]; 8.86% in [8]; -0.493% in assay [9]; 11.4% in assay [10]; -4.54% in assay [11].

Regarding `Cc1ncsc1CN1C[C@@H](OCC2CC2)[C@H]2OCCC[C@H]21`, the Percent Effect was -6.87% in assay [1]; 8.11% in assay [2]; -8.86% in assay [3]; 32.2% in assay [4]; 4.79% in assay [5]; -0.248% in assay [6]. The Percent Effect in assay [7] is 24.3%; in assay [8], -4.12%; in assay [9], 5.38%; in assay [10], 16.1%; in assay [11] it was -8.25%.

Consider `CN(C)Cc1ccnc(C2CCCN2Cc2ccncc2)n1` (stereo unspecified), for which the Percent Effect in assay [1] is -4.54%; in assay [2], 9.46%; in assay [3] it was -5.08%; in assay [4] it was 2.14%; in assay [5], 6.72%; in [6] it was -4.41%. Moreover, the Percent Effect in assay [7] was 4.21%; in assay [8], 7.82%; in assay [9], 3.23%; in [10] it was 11.7%; in assay [11], -20.6%.

For `CCc1nc(NCC(=O)N2CCOCC2)c2c(n1)c(C)nn2CC`, the Percent Effect is -2.78% in assay [1]; 6.67% in assay [2]; 0.5% in assay [3]; 7.26% in assay [4]; -6.09% in [5]; -6.87% in assay [6]. In addition, the Percent Effect is 10.7% in assay [7]; -5.15% in assay [8]; 2.12% in [9]; 5.13% in [10]; -5.78% in assay [11].

`CCCNC(=O)CCNC(=O)Cc1nc(-c2ccco2)oc1C`: the Percent Effect in assay [1] is -3.29%; in assay [2], 2.67%; in assay [3], -1.47%; in [4], 12.8%; in assay [5] it was -5.16%; in [6], 4.69%. Further, the Percent Effect was 13.2% in [7]; 8.33% in assay [8]; 3.83% in assay [9]; 8.64% in assay [10]; -3.56% in assay [11].

Consider `O=C(CN1CCCC1Cn1cncn1)Nc1cccnc1` (stereo unspecified), for which the Percent Effect was -3.94% in assay [1]; 9.72% in assay [2]; -1.95% in assay [3]; 0.616% in [4]; -1.26% in assay [5]; 4.86% in assay [6]. Besides, the Percent Effect is 16% in assay [7]; -11.7% in assay [8]; 5.26% in assay [9]; 10.3% in [10]; -1.86% in assay [11].

As for `CC(CNCc1ccncc1)Oc1ccccn1` (stereo unspecified), the Percent Effect in [1] was -0.77%; in assay [2] it was 9.33%; in assay [3], -1.66%; in [4], 5.01%; in assay [5], 0%; in [6], -15.3%. The Percent Effect in assay [7] was 13.9%; in assay [8] it was 2.27%; in [9] it was 4.23%; in [10], 7.69%; in [11], -10.8%.
